Measurements from PubChem BioAssay (Tox21).
Results filed as inconclusive are left out. Entries that show only a call come without a potency. Calls of active or inactive are those of the source. Calls follow the shape of the dose curve; as a rule, active = well fitted curve in the direction sought with a large enough effect in the repeat runs; inconclusive = weak or mixed curves; inactive = no such curve, though single readings can be large; an effect the other way counts as inactive or inconclusive.

Each molecule was assayed against Nuclear receptor subfamily 1 group I member 2 (Homo sapiens) (UniProt O75469) (assay: Human pregnane X receptor (PXR) activation by small molecules, qHTS assay (AID 1346985; also: nearly all actives have a fitted effect of over 40% in size)). Conditions: DPX-2 HepG2 CYP3A4-luciferase, 24 h; series mostly up to 38.3 µM.
In short: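 DPX-2 cells (HepG2 co-transfected with a PXR response element and a CYP3A4-promoter luciferase construct) were seeded at 2,000 per well, rested 5 hr at 37C, then exposed to DMSO-dissolved compounds for 24 hr. Activation was read as luciferase luminescence.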
Potency is read from the fitted curve at half-maximal effect.

Row | Compound | Potency
1 | CN1CCN(C2=Nc3cc(F)ccc3Cc3ccccc32)CC1 | 22.4 µM (active)
2 | CCc1cc(Cl)c(OC)c(C(=O)NC[C@@H]2CCCN2CC)c1O | 25.1 µM (active)
3 | OCc1ccccc1O | inactive
4 | CCc1nnc(NS(=O)(=O)c2ccc(N)cc2)s1 | inactive
5 | CN1CCN(c2c(F)cc3c(=O)c(C(=O)O)cn(CCF)c3c2F)CC1 | inactive
6 | CCN(CCCc1ccccc1)CCCc1ccccc1 | inactive
7 | COc1ccc(S(=O)(=O)Nc2nnc(CC(C)C)s2)cc1 | inactive
8 | CCCCc1ccc2nc(NC(=O)OC)[nH]c2c1 | 4.47 µM (active)
9 | Cc1cc(NS(=O)(=O)c2ccc(N)cc2)nc(C)n1 | inactive

Each molecule was assayed against Cytochrome P450 2D6 (Homo sapiens) (UniProt P10635) (assay: Cytochrome P450 Family 2 Subfamily D Member 6 (CYP2D6) small molecule antagonists: luciferase reporter qHTS assay (AID 1671196; also: nearly all actives have a fitted effect of over 50% in size)). Conditions: P450-Glo CYP2D6 enzyme assay, luciferin luminescence, 1 h; series mostly up to 115 µM.
Cytochrome P450 2D6 (Homo sapiens), sequence (P10635 whole entry, looked up): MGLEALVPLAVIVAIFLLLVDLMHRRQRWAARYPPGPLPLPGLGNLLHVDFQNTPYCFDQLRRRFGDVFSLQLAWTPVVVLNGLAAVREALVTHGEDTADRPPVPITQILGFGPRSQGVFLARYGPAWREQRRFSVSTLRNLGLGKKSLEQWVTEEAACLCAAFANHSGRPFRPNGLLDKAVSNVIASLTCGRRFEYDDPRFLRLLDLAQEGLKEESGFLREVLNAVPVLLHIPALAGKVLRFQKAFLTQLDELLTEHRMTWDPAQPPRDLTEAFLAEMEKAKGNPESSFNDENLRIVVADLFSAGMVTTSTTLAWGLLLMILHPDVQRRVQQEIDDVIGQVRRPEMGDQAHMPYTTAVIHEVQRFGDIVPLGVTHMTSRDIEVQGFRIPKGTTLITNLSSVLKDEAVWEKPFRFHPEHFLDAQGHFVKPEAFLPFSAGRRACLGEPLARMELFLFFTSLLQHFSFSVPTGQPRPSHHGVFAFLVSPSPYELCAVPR
In short: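 Chemicals tested for interference with CYP2D6 activity; proluciferin substrate, NADPH regeneration, 1 h at room temperature, luminescent detection.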

Row | Compound | Potency
10 | CN1CCN(C2=Nc3cc(F)ccc3Cc3ccccc32)CC1 | 4.9 µM (active)
11 | NC(=O)Cc1cccc(C(=O)c2ccccc2)c1N | inactive
12 | CCc1cc(Cl)c(OC)c(C(=O)NC[C@@H]2CCCN2CC)c1O | 0.617 µM (active)
13 | OCc1ccccc1O | inactive
14 | CC1(O)CSC(C)(O)CS1 (stereo unspecified) | inactive
15 | O=C(O)[C@@H](O)[C@H](O)[C@H](O)[C@@H](O)C(=O)O | inactive
16 | CC(=O)OC(C)OC(C)=O | inactive
17 | CCC/C=C/CO | inactive
18 | COc1cc2c(cc1N)oc1ccccc12 | 7.25 µM (active)
19 | O=C1CCCCCCCCCCC(=O)OCCO1 | inactive
20 | Cc1onc(-c2ccccc2)c1C(=O)Cl | inactive
21 | C=CCCC=C | inactive
22 | CCOC(=O)NCCC[Si](OCC)(OCC)OCC | inactive
23 | OCc1c2ccccc2cc2ccccc12 | inactive
24 | O=C(C(Cl)Cl)N1CCOC12CCCCC2 | inactive
25 | Cn1cnc2c(F)c(Nc3ccc(Br)cc3Cl)c(C(=O)NOCCO)cc21 | inactive

Row | Compound | Potency
26 | CCc1nnc(NS(=O)(=O)c2ccc(N)cc2)s1 | inactive
27 | CN1CCN(c2c(F)cc3c(=O)c(C(=O)O)cn(CCF)c3c2F)CC1 | inactive
28 | COC(=O)c1ccc(OC)cc1 | inactive
29 | NC(=O)NS(=O)(=O)c1ccc(Cl)cc1 | inactive
30 | CCOC(=O)c1cc(=O)c2c(OCC(COc3cccc4oc(C(=O)OCC)cc(=O)c34)OC(=O)[C@@H](N)CCCCN)cccc2o1 | inactive
31 | CCN(CCCc1ccccc1)CCCc1ccccc1 | 0.871 µM (active)
32 | C=C(C)C(=O)OCCOP(=O)(O)O | inactive
33 | C[C@]12C(=O)OC(=O)[C@H]1[C@H]1C=C[C@@H]2C1 | inactive
34 | Cc1ccc([N+](=O)[O-])c(N)c1 | inactive
35 | O=C(O[C@@H](C(=O)O)[C@@H](OC(=O)c1ccccc1)C(=O)O)c1ccccc1 | 40.6 µM (active)
36 | CCOC(=O)C1CC(=O)C(=C(O)C2CC2)C(=O)C1 (stereo unspecified) | inactive
37 | FC(F)(F)C(Cl)(Cl)Cl | inactive
38 | COc1ccc(S(=O)(=O)Nc2nnc(CC(C)C)s2)cc1 | inactive
39 | Cc1ccc([N+](=O)[O-])cc1Cl | inactive
40 | CCCCc1ccc2nc(NC(=O)OC)[nH]c2c1 | inactive
41 | Cc1cc(NS(=O)(=O)c2ccc(N)cc2)nc(C)n1 | inactive
